Measurements as given in article PMC7862700, “An all-to-all approach to the identification of sequence-specific readers for epigenetic DNA modifications on cytosine”.

Key:
Assay in all cases: DAPPL (digital affinity profiling via proximity ligation, sequencing); 10 mM Tris-HCl pH 7.5, 50 mM NaCl, 1 mM DTT, 4% glycerol, room temperature, 30 min; GST-TFs on glutathione beads, 16-mer random dsDNA library, 0.1% formaldehyde crosslink after washing; high values mean tight binding
FEV = molecular target: T1, FEV (Homo sapiens, UniProt Q99581 1-238); conditions: protein: recombinant; tags: N-terminal GST; dsDNA, one strand shown
T1 sequence: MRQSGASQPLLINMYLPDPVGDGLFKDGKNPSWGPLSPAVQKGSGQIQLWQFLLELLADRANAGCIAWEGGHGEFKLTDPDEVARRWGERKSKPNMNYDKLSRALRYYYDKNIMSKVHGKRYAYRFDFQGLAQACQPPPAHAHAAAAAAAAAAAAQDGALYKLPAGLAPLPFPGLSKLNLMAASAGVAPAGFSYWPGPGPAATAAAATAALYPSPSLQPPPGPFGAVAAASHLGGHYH
Method in brief: (§1)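 Human transcription factors were made in yeast as GST fusions, captured on glutathione beads and barcoded with DNA. With a tag-only sample included, the pool was incubated with 200 nmole of a random double-stranded 16-mer DNA library in Tris/NaCl/DTT/glycerol buffer at room temperature for 30 min, then crosslinked with 0.1% formaldehyde after washing, ligated by proximity, amplified and sequenced. For binding signal, each hexamer's read frequency for a factor is divided by its frequency for the tag-only sample.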

ETV5 = ETV5 (Homo sapiens, UniProt P41161 1-510); conditions: protein: recombinant; tags: N-terminal GST; dsDNA, one strand shown
Sequence of ETV5 (P41161 whole entry): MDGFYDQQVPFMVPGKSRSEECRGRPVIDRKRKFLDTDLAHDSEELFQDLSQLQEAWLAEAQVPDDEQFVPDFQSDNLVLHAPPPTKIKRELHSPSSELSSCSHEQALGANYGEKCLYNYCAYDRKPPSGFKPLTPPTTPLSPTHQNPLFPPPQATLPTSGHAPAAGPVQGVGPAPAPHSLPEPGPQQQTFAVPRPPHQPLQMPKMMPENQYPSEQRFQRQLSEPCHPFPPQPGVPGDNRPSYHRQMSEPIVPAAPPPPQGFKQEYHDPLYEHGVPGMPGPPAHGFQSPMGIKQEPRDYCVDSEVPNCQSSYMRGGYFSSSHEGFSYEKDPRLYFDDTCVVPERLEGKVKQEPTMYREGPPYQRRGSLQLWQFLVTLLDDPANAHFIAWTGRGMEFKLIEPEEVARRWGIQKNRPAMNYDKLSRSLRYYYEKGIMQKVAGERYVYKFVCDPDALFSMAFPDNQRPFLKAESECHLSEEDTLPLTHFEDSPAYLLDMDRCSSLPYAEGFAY
Method in brief: as §1

HSF1 = HSF1 (Homo sapiens, UniProt Q00613 1-529); conditions: protein: recombinant; tags: N-terminal GST; chain copies: 3; dsDNA, one strand shown
Sequence of HSF1 (Q00613 whole entry): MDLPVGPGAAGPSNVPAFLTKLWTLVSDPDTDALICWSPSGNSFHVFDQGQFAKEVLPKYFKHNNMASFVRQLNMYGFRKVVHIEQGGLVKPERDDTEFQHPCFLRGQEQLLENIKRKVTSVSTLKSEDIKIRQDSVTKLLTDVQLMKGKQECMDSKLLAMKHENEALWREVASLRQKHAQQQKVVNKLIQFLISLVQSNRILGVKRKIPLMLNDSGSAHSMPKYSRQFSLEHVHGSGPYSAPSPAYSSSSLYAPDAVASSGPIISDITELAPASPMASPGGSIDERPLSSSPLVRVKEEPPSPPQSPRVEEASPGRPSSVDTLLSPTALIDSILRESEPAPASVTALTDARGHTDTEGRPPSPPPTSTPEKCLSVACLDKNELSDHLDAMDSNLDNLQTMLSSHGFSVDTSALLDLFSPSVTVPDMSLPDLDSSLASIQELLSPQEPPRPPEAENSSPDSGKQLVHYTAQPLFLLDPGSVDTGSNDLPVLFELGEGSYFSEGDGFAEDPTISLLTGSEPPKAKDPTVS
Method in brief: as §1

SPIC = molecular target: T2, SPIC (Homo sapiens, UniProt Q8N5J4 1-248); conditions: protein: recombinant; tags: N-terminal GST; dsDNA, one strand shown
T2 sequence: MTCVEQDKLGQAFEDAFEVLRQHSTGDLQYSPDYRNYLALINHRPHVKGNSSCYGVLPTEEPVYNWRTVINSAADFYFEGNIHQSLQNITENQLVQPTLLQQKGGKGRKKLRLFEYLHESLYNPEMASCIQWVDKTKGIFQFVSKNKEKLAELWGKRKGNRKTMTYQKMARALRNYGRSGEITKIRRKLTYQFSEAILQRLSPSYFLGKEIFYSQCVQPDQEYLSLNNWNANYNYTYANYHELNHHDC
Method in brief: as §1

ELF4 = ELF4 (Homo sapiens, UniProt Q99607 1-663); conditions: protein: recombinant; tags: N-terminal GST; dsDNA, one strand shown
Sequence of ELF4 (Q99607 whole entry): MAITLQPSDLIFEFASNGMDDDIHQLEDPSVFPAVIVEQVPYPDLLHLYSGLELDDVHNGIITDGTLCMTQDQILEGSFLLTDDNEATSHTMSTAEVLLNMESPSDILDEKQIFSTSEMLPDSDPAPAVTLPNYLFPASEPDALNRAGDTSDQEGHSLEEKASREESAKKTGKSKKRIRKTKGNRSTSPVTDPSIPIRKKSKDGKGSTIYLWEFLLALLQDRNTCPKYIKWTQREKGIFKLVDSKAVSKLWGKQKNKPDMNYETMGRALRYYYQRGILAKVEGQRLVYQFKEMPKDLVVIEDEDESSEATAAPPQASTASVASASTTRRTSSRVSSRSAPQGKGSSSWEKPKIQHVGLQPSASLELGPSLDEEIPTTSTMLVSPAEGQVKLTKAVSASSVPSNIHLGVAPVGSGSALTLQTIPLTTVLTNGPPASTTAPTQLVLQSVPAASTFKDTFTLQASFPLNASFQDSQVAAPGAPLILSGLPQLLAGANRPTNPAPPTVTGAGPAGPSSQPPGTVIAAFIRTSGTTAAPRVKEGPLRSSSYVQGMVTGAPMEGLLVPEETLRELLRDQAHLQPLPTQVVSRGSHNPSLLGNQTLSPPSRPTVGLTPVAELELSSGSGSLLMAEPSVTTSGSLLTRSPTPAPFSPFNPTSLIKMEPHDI
Method in brief: as §1

ELK4 = molecular target: T3, ELK4 (Homo sapiens, UniProt P28324-2 1-405); conditions: protein: recombinant; tags: N-terminal GST; dsDNA, one strand shown
T3 sequence: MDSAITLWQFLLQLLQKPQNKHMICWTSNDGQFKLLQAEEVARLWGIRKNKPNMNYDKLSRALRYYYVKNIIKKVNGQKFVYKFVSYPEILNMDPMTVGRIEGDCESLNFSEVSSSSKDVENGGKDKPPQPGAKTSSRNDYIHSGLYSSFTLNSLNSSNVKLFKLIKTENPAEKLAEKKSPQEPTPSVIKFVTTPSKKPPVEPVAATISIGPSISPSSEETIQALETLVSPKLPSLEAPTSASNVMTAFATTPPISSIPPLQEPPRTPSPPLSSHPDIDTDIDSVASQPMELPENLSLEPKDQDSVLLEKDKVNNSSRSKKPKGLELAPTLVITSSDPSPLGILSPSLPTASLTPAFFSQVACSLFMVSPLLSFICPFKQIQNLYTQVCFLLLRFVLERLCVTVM
Method in brief: as §1

ETV2 = molecular target: T4, ETV2 (Homo sapiens, UniProt O00321 1-342); conditions: protein: recombinant; tags: N-terminal GST; dsDNA, one strand shown
T4 sequence: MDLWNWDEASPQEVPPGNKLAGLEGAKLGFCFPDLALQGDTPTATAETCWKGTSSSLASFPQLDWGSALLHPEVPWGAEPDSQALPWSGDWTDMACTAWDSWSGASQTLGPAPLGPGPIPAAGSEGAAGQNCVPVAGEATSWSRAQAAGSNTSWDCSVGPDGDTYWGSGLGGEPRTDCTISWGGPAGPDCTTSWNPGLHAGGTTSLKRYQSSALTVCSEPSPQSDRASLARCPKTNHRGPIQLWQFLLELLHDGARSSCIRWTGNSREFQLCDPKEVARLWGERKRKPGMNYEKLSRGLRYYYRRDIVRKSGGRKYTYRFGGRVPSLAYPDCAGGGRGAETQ
Method in brief: as §1

ELF3 = molecular target: T5, ELF3 (Homo sapiens, UniProt P78545 1-371); conditions: protein: recombinant; tags: N-terminal GST; dsDNA, one strand shown
T5 sequence: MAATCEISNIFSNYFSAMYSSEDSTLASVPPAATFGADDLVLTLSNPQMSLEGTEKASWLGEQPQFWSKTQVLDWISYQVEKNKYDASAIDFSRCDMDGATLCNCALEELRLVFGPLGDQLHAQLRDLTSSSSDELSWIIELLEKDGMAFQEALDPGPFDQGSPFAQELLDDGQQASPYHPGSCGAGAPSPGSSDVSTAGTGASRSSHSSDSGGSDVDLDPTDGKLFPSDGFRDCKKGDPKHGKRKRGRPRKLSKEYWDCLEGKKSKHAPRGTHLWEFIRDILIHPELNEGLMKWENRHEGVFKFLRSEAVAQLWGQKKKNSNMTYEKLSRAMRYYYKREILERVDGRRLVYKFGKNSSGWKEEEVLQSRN
Method in brief: as §1

CRX = CRX (Homo sapiens, UniProt O43186 1-299); conditions: protein: recombinant; tags: N-terminal GST; dsDNA, one strand shown
Sequence of CRX (O43186 whole entry): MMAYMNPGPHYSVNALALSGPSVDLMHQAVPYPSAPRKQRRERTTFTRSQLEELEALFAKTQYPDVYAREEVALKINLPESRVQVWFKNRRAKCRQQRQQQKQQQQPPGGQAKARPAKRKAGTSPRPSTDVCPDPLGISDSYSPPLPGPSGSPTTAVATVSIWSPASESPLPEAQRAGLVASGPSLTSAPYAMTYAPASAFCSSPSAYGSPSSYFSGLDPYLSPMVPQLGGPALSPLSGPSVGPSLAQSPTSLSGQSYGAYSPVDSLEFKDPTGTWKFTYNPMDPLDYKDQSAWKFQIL
Method in brief: as §1

ETV1 = ETV1 (Homo sapiens, UniProt P50549 1-477); conditions: protein: recombinant; tags: N-terminal GST; dsDNA, one strand shown
Sequence of ETV1 (P50549 whole entry): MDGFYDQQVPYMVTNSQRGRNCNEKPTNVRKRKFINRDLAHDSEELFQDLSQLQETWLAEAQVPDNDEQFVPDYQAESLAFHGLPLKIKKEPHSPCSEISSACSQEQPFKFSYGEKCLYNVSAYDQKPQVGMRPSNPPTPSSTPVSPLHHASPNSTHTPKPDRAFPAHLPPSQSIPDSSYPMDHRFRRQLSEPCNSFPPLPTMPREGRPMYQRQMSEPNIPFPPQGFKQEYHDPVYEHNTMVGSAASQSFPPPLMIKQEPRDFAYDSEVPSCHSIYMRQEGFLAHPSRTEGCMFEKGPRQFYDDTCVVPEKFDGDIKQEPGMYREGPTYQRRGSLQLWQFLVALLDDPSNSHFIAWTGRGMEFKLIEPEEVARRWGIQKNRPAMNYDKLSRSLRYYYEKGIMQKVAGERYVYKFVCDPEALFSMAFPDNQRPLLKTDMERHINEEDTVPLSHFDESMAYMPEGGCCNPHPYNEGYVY
Method in brief: as §1

ERF = molecular target: T6, ERF (Homo sapiens, UniProt P50548 1-548); conditions: protein: recombinant; tags: N-terminal GST; dsDNA, one strand shown
T6 sequence: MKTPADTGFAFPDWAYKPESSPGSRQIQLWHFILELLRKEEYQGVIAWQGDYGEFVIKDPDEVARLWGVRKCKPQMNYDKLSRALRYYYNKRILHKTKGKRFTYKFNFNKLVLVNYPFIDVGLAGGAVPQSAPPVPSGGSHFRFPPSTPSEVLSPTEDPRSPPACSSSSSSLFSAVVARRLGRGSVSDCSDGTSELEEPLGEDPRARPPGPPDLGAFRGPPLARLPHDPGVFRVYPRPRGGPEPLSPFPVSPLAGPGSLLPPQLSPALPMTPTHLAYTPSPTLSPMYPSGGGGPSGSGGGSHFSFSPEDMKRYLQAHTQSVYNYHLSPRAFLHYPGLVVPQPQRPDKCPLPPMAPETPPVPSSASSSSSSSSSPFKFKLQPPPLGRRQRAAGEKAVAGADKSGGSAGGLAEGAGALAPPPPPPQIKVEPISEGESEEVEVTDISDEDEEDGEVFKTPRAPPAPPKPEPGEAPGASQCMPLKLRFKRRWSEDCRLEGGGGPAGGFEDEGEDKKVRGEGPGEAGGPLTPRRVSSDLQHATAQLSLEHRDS
Method in brief: as §1

ETV3L = molecular target: T7, ETV3L (Homo sapiens, UniProt Q6ZN32 1-361); conditions: protein: recombinant; tags: N-terminal GST; dsDNA, one strand shown
T7 sequence: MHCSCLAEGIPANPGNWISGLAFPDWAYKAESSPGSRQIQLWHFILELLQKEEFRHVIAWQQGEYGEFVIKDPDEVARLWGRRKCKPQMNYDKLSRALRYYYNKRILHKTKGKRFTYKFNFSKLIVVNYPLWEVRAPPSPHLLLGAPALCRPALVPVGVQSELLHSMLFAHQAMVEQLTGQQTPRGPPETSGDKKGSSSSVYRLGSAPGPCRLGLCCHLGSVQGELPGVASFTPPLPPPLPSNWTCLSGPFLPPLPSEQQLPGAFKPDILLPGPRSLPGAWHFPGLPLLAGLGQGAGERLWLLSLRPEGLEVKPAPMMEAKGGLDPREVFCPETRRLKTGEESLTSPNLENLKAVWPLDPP
Method in brief: as §1

ETS2 = molecular target: T8, ETS2 (Homo sapiens, UniProt P15036 1-469); conditions: protein: recombinant; tags: N-terminal GST; dsDNA, one strand shown
T8 sequence: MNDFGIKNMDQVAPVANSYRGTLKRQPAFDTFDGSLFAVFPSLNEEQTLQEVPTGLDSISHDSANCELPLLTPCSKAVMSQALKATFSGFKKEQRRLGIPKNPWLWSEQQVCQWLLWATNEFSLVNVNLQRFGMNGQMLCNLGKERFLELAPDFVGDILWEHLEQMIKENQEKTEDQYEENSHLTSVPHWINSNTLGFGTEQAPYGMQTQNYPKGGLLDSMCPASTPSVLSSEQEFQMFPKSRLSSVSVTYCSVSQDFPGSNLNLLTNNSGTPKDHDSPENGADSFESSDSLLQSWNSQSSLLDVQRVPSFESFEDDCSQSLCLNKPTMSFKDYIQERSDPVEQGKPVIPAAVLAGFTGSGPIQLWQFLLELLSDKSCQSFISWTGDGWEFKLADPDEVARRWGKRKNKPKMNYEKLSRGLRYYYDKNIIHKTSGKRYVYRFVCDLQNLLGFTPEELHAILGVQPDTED
Method in brief: as §1

SPDEF = molecular target: T9, SPDEF (Homo sapiens, UniProt O95238 1-335); conditions: protein: recombinant; tags: N-terminal GST; dsDNA, one strand shown
T9 sequence: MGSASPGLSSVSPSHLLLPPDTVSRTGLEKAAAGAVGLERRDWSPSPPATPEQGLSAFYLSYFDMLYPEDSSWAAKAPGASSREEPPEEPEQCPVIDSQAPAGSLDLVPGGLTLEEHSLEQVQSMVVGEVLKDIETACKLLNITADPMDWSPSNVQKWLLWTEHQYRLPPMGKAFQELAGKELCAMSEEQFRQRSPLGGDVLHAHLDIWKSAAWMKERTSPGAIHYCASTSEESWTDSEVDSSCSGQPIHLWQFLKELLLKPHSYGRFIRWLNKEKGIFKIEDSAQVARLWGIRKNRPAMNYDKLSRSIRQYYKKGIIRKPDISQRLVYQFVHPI
Method in brief: as §1

ETV7 = molecular target: T10, ETV7 (Homo sapiens, UniProt Q9Y603 1-341); conditions: protein: recombinant; tags: N-terminal GST; dsDNA, one strand shown
T10 sequence: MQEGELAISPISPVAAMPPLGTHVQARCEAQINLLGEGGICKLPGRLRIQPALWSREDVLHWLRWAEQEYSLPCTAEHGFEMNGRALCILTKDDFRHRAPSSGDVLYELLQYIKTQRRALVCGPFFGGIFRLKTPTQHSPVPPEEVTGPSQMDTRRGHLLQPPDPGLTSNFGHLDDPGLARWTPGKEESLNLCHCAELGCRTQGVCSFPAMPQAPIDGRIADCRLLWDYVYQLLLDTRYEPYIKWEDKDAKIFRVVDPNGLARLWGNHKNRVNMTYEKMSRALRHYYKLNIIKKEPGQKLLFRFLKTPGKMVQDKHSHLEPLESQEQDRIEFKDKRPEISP
Method in brief: as §1

ELF5 = molecular target: T11, ELF5 (Homo sapiens, UniProt Q9UKW6-2 1-255); conditions: protein: recombinant; tags: N-terminal GST; dsDNA, one strand shown
T11 sequence: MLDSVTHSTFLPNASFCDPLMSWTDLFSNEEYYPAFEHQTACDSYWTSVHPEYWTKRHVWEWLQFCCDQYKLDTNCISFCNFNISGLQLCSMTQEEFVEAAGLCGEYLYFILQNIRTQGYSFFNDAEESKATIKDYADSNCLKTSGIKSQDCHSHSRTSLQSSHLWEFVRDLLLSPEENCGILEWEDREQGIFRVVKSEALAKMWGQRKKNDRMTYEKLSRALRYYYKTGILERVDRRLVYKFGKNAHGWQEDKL
Method in brief: as §1

ETV3 = molecular target: T12, ETV3 (Homo sapiens, UniProt P41162-2 1-143); conditions: protein: recombinant; tags: N-terminal GST; dsDNA, one strand shown
T12 sequence: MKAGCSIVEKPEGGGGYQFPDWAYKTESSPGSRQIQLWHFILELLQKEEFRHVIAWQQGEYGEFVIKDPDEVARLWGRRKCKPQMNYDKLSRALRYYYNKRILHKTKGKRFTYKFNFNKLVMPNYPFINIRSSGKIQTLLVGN
Method in brief: as §1

ETV6 = ETV6 (Homo sapiens, UniProt P41212 1-452); conditions: protein: recombinant; tags: N-terminal GST; dsDNA, one strand shown
Sequence of ETV6 (P41212 whole entry): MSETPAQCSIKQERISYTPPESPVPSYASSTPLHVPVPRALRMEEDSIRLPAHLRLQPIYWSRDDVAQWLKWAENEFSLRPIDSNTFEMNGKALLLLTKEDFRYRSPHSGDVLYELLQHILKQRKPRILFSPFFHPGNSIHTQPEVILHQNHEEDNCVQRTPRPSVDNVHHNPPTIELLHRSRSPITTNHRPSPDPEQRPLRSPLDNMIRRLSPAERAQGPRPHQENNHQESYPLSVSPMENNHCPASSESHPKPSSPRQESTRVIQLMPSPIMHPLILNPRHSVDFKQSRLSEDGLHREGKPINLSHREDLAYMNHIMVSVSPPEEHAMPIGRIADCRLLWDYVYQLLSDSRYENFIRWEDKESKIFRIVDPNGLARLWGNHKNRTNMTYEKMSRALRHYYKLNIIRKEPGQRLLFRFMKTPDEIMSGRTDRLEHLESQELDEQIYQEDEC
Method in brief: as §1

CTAGCT
binding signal (FEV): 1.29 fold enrichment (6-mer frequency, TF over GST control)
binding signal (ETV5): 1.31 fold enrichment (6-mer frequency, TF over GST control)
binding signal (HSF1): 1.53 fold enrichment (6-mer frequency, TF over GST control)
binding signal (SPIC): 1.59 fold enrichment (6-mer frequency, TF over GST control)
binding signal (ELF4): 1.29 fold enrichment (6-mer frequency, TF over GST control)
binding signal (ELK4): 1.35 fold enrichment (6-mer frequency, TF over GST control)
binding signal (ETV2): 1.31 fold enrichment (6-mer frequency, TF over GST control)
binding signal (ELF3): 1.07 fold enrichment (6-mer frequency, TF over GST control)
binding signal (CRX): 1.31 fold enrichment (6-mer frequency, TF over GST control)
binding signal (ETV1): 1.24 fold enrichment (6-mer frequency, TF over GST control)
binding signal (ERF): 1.21 fold enrichment (6-mer frequency, TF over GST control)
binding signal (ETV3L): 1.29 fold enrichment (6-mer frequency, TF over GST control)
binding signal (ETS2): 1.25 fold enrichment (6-mer frequency, TF over GST control)
binding signal (SPDEF): 1.27 fold enrichment (6-mer frequency, TF over GST control)
binding signal (ETV7): 1.33 fold enrichment (6-mer frequency, TF over GST control)
binding signal (ELF5): 1.27 fold enrichment (6-mer frequency, TF over GST control)
binding signal (ETV3): 1.24 fold enrichment (6-mer frequency, TF over GST control)
binding signal (ETV6): 1.32 fold enrichment (6-mer frequency, TF over GST control)
